Measured values from PubChem BioAssay AID485346 (Sanford-Burnham Center for Chemical Genomics, 2010).
The whole screen tested about 330,000 compounds, of which about 10,000 (3%) were called active.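 The calls were made as follows: active = inhibition of at least 50% at 8 µM in the primary screen; inactive = the rest.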 For the sample, actives were picked, then their nearest neighbours and some compounds at random.

biological target: Protein Mdm4 (Homo sapiens) + E3 ubiquitin-protein ligase Mdm2 (Homo sapiens) (UniProt O15151+Q00987); test: disruptors of Mdm2/MdmX RING complex – cell-based, luminescence, split luciferase, SaOS-2, uHTS, primary screen (AID 485346); conditions: SaOS-2 split-luciferase Mdm2/MdmX complementation, at 8 µM, hits give high values
Sequence (O15151 whole entry, looked up): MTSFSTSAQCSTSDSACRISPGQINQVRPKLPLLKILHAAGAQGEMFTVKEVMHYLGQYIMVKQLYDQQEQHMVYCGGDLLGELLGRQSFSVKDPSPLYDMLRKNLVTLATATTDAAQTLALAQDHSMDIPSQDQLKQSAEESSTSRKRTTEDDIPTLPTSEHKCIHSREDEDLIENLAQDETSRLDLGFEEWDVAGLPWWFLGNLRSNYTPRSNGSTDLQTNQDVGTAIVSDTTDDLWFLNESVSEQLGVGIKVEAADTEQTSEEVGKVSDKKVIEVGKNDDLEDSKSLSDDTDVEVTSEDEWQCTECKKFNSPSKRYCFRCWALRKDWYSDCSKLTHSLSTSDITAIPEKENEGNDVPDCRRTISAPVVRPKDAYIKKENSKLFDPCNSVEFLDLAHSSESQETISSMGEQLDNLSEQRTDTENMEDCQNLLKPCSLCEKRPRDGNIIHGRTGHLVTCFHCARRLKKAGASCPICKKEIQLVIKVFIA
Sequence (Q00987 whole entry, looked up): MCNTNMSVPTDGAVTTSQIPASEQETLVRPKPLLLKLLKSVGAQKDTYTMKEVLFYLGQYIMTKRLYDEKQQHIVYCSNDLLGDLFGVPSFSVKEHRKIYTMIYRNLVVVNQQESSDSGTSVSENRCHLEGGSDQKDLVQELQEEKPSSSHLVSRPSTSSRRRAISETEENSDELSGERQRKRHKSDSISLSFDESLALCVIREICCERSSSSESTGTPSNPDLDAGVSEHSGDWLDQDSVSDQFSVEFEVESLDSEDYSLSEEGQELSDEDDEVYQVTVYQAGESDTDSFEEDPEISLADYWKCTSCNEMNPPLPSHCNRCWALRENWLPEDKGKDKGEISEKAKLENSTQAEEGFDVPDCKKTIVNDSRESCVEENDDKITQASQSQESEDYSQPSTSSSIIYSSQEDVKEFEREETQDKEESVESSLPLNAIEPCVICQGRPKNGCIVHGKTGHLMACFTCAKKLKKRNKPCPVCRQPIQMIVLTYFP

Compound	inhibition
COc1cc2[nH]c(=S)n(Cc3ccc(C)o3)c(=O)c2cc1OC	2.31% (inactive)
COC(=O)[C@]1(C)N[C@H](CN(C)C(=O)c2ccc(C(C)(C)C)cc2)[C@@H]2C(=O)N(C)C(=O)[C@@H]21	4.61% (inactive)
COc1ccc(N2C(=O)C(O)C2c2ccc(C)cc2)cc1 (stereo not drawn)	17.5% (inactive)
COc1ccc(CCNc2ncnc3nc[nH]c23)cc1OC	18.1% (inactive)
CCCCN(C(=O)C1=NN(c2cc(C)ccc2C)C(=O)CC1)c1c(N)n(CCC)c(=O)[nH]c1=O	4.43% (inactive)
COc1cc(C(=O)NCc2nnc(SCC(=O)c3ccc(Cl)cc3)o2)cc(OC)c1OC	6.35% (inactive)
FC(F)(F)Oc1ccc(-c2cn3cccnc3n2)cc1	-41.1% (inactive)
Cc1ccc(CC(=O)N(C)CC(=O)N(CC(C)C)c2c(N)n(CC(C)C)c(=O)[nH]c2=O)cc1C	-20.2% (inactive)
CC1CCN(C(=O)c2cc3nc(C4CC4)cc(C(F)(F)F)n3n2)CC1	0.061% (inactive)
COc1cccc(/C=N/Nc2cc(C)nc(-c3ccccc3O)n2)c1O	93.4% (active)
C=C(C)COc1ccc(-c2nc(N)ncc2-c2ccccc2OC)c(O)c1	17.9% (inactive)
CN(C)CCn1c(=S)[nH]c2ccc(Cl)cc2c1=O	8.17% (inactive)
COc1ccc(CNC(=O)COC(=O)c2sccc2C)cc1OC	14.3% (inactive)
CCOc1cc(/C=N/Nc2cc(C)nc3ccc(C)cc23)ccc1O	3.4% (inactive)
FC(F)(F)c1ccc(CN2C[C@@H]3C(c4ccccc4)C4(c5ccccc5)CC3(C4)[C@H]2c2ccccc2)cc1 (stereo partly drawn)	93.9% (active)
CCOC(=O)Cn1nnnc1C	15.3% (inactive)
O=C(CSc1nc2ccccc2c(=O)[nH]1)Nc1nc(-c2ccc(Br)cc2)cs1	75.5% (active)
OCC[C@H]1C[C@H](O)[C@@H](O)[C@]2(CCCCO2)O1	-0.668% (inactive)
CCOc1ccc(-n2c(O)c(/C=N/c3ccnn3Cc3ccncc3)c3ccccc3c2=O)cc1	2.6% (inactive)
O=C1CC(N2CCN(C(c3ccccc3)c3ccccc3)CC2)C(=O)N1 (stereo not drawn)	28.3% (inactive)
O=C(CN1C(=O)c2cccnc2Oc2ccc(Cl)cc21)Nc1ccc(F)cc1	7.52% (inactive)
Nc1ccc2nn(-c3ccc(Cl)cc3)nc2c1	-91.9% (inactive)
COCCCNc1nc2c(-c3cccc(C(F)(F)F)c3)nnn2c2ccccc12	17.3% (inactive)
O=C(Cc1ccc(-n2c(=O)[nH]c3ccccc3c2=O)cc1)N1CCN(c2cccc(Cl)c2)CC1	-17% (inactive)

Compound	inhibition
C=CCOc1ccc(C(=O)Nc2ccccc2C(=O)N2CCCC2)cc1	2.51% (inactive)
Cc1cc(NC(=O)CSc2ncc(C(F)(F)F)cc2Cl)no1	6.3% (inactive)
O=C(NNc1ccccc1Cl)C(O)(c1cccc(C(F)(F)F)c1)c1cccc(C(F)(F)F)c1	94.5% (active)
O=C(/C=C/Sc1ncn[nH]1)c1ccc(Cl)cc1	97.6% (active)
CCCCCN(C(=O)CCC(=O)OCC(=O)NC1CCC(C)CC1)c1c(N)n(CCCC)c(=O)[nH]c1=O (stereo not drawn)	-18.6% (inactive)
NNC(=O)c1ccc(COCC(F)(F)C(F)F)cc1	6.42% (inactive)
O=C(/C=C/c1ccc([N+](=O)[O-])o1)NNC(=O)c1ccc(F)cc1	40% (inactive)
CN(CC(=O)NC(=O)Nc1ccccc1F)Cc1ccccc1	-18% (inactive)
O=C(Cn1nnc(-c2ccccc2)n1)N/N=C/c1ccc(-c2ccc(Cl)cc2)o1	69.4% (active)
CC1CCN(C(=O)CCc2nnc3ccc(NCc4ccco4)nn23)CC1	22.2% (inactive)
N#Cc1cccc(CSc2nnc(CCCO)n2-c2ccccc2)c1	7% (inactive)
C=CCn1c(=S)[nH]c2scc(-c3ccco3)c2c1=O	-19.1% (inactive)
NC(=O)CSc1nnc(NC(=O)c2ccc3ccccc3c2)s1	-8.44% (inactive)
Cc1ccc(C(=O)O)cc1S(=O)(=O)NCC1CCCO1 (stereo not drawn)	-63.3% (inactive)
O=C(CSc1nc2ccccc2[nH]1)Nc1nc(-c2ccccc2)c(-c2ccccc2)o1	13.9% (inactive)
Cc1ccccc1OCC(=O)Nc1ccc(S(=O)(=O)N2CCOCC2)cc1	-21.2% (inactive)
COc1ccc(O)c(C(=O)c2cnc3c(c2)c(-c2ccc(F)cc2)c(C#N)c(=O)n3C)c1	12.9% (inactive)
COc1ccc(CNC2CCCCC2)cc1	7.1% (inactive)
Cc1cccc(N(C)C(=O)c2cc3c(=O)[nH]c4ccc(C)cc4c3s2)c1	60.9% (active)
CC1Cc2ccccc2N1S(=O)(=O)c1cccc(C(=O)NCC(c2ccco2)N2CCCC2)c1 (stereo not drawn)	6.48% (inactive)
CSc1ccc(-c2c(C#N)c(N)nc3c2c(C)nn3-c2ccccc2)cc1	40.5% (inactive)
COc1cc(Cl)c(C)cc1NC(=O)[C@@H]1CCCN1C(=O)c1cccs1	6.14% (inactive)
O=C(Nc1nc2ccc([N+](=O)[O-])cc2s1)c1ccc(S(=O)(=O)N2CCCc3ccccc32)cc1	96.6% (active)
Cc1ccccc1NC(=O)NNC(=O)OC(C)(C)C	20.7% (inactive)

Compound	inhibition
Cc1cccc(OCC(O)Cn2c(N3CCCCC3)nc3c2c(=O)[nH]c(=O)n3C)c1 (stereo not drawn)	-19.9% (inactive)
O=C(NCCCO)c1cc2c([nH]c3ccccc32)c(-c2ccc(F)cc2)n1	40.9% (inactive)
CC(C)(C)OC(=O)C[C@@H]1C/C=C\C[C@@H](CC(=O)N[C@@H](CO)Cc2ccccc2)C(=O)N2CCC[C@H]2COC1=O	9.85% (inactive)
O=C1CN(C(=O)c2ccccc2F)C(c2ccc(F)cc2)c2cc(F)ccc2N1 (stereo not drawn)	-22.4% (inactive)
COc1ccc(-c2cc(C(=O)N(C)Cc3ccc(OC)c(OC)c3OC)c3ccccc3n2)cc1OC	63.2% (active)
Cc1cc(NC(=O)/C=C/C(=O)N(c2ccccc2C)C(C(=O)NC2CCCC2)c2ccc(F)cc2)no1 (stereo not drawn)	63.1% (active)
CC(Nc1nc(C(F)(F)F)nc2ccccc12)c1cccs1 (stereo not drawn)	69.6% (active)
CCOc1cc(C(=O)N2CCc3cc(OC)c(OC)cc3C2)ccc1OC(F)F	51% (active)
CCCc1ccc(OCC(=O)NNC(=S)NC(=O)c2ccco2)cc1	50% (active)
O=C(N/N=C/c1cccc(O)c1)c1cc2c(ccc3ccccc32)o1	-1.11% (inactive)
CCNCCC(=O)N1c2ccccc2Sc2ccc(NC(=O)OCC)cc21	11.1% (inactive)
COc1ccc(-c2cc(=O)oc3cc(OC(C)C(=O)NCC4CCC(C(=O)O)CC4)ccc23)cc1 (stereo not drawn)	-48.8% (inactive)
N#Cc1cccc(NC(=O)COC(=O)c2ccccc2C(=O)c2ccc(Cl)c([N+](=O)[O-])c2)c1	98.1% (active)
Cc1ccsc1C(=O)OCC(=O)c1cc(C)n(CC2CCCO2)c1C (stereo not drawn)	94.1% (active)
S=c1[nH]nc2c3c4c(sc3ncn12)CCCC4	14% (inactive)
Cc1cccn2c(=O)c3cc(C#N)c(=O)n(CCCN4CCOCC4)c3nc12	16% (inactive)
C/C=C/C=C/C(=O)O	19.9% (inactive)
CCN(Cc1ccncc1)C(=O)CCc1ccccc1	16.5% (inactive)
CN(CCc1ccccn1)C(=O)CCC1CCCN(Cc2ccccc2OC(F)F)C1 (stereo not drawn)	-29.3% (inactive)
COc1ccc(C(=O)NC2CCCc3c2cnn3-c2cccc(C)c2C)c(OC)n1 (stereo not drawn)	97.7% (active)
COc1ccc(CC(=O)NCc2nnc(SCC(=O)Nc3ncc(C)s3)n2C)cc1	6.63% (inactive)
Cc1ccc2c(cnn2C(=O)CCC(=O)NC2CCCC2)c1	7.95% (inactive)
COc1ccccc1NC(=O)c1cc(Cl)nc2ccccc12	-6.72% (inactive)
c1coc(CNc2ncnc3ccccc23)c1	-3.14% (inactive)

Compound	inhibition
COC(=O)c1ccccc1NC(=O)C1(S(=O)(=O)c2ccc(Cl)cc2)CC1	-0.27% (inactive)
COc1cccc(C2=CC(=O)C[C@H](c3ccc(F)cc3)C2)c1OC	11.8% (inactive)
Cc1ccccc1OCCOc1ccc([N+](=O)[O-])cc1/C=N/n1cnnc1	58.7% (active)
CC(C)CC(CCc1ccccc1)OS(N)(=O)=O (stereo not drawn)	-32.9% (inactive)
COc1ccccc1CNC(=O)CCCN1C(=O)NC2(CCCC2)C1=O	20.4% (inactive)
CCN(CC)S(=O)(=O)c1ccc2c3c(cccc13)C(=O)S2	39.8% (inactive)
Cc1ccc(C)c(NC(=O)CN(C)C(=O)c2ccc3ncsc3c2)c1	10.9% (inactive)
CNC[C@@H]1Oc2c(NS(C)(=O)=O)cccc2C(=O)N([C@@H](C)CO)C[C@H]1C	-13.4% (inactive)
O=C(c1ccc(-n2cnnn2)cc1)N1CCN(C(c2ccccc2)c2ccccc2)CC1	12.3% (inactive)
CC(C)(C)OC(=O)Nc1ccc([C@@H](NC(=O)OC(C)(C)C)C(=O)OC(C)(C)C)cc1	2.33% (inactive)
CCCCCCSc1ccc([C@@H]2[C@H]3C(=O)N(CC)C(=O)[C@H]3[C@]3(C(=O)OC)CCCCN23)cc1	29.8% (inactive)
CCOC(=O)c1csc(CCNC(=O)c2oc3c(Cl)cc(C)cc3c2C)n1	21.7% (inactive)
Cc1ccc(S(=O)(=O)c2nnn3c2nc(N2CCN(c4ccccn4)CC2)c2ccccc23)cc1	10.2% (inactive)
Cc1nc(/N=C(\N)NC(=O)NC2CCCCC2)nc2ccccc12	53% (active)
COc1ccc(OC)c(NC(=O)c2ccc3c(c2)CCN3S(C)(=O)=O)c1	15.2% (inactive)
CCCCc1nc2ccccc2c(=O)n1NC(=O)c1c(O)c2cccc3c2n(c1=O)CC3	27% (inactive)
Cc1c(C(=O)Nc2cccc(Cl)c2)cn2c(nc3ccccc32)c1C#N	60.3% (active)
COc1ccc2[nH]c3c(c2c1)CCN1C(=O)C(CC(=O)NCc2cccc(C(F)(F)F)c2)C[C@H](C(=O)N2CCOCC2)[C@@]31C (stereo partly drawn)	17.2% (inactive)
O=C(Cc1csc(Nc2nc(=S)[nH]c3ccccc23)n1)NCCCN1CCN(c2cccc(Cl)c2)CC1	77.1% (active)
CCOC(=O)N1CCN(C(=O)C(=O)Nc2sc3c(c2C#N)CC(C)(C)OC3)CC1	13.5% (inactive)
COc1ccc(NC(=O)CN(C)C(=O)/C=C/c2cn(Cc3ccccc3)nc2-c2cccnc2)cc1	9.31% (inactive)
